This is an account of results in PubChem BioAssay (NCI).

The structures appear in SMILES notation. This is part of a sample that, as a whole, favours compounds with a hit. Of some 83,000 tested, about 20% had one in any assay.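 In brief: 96-well plates, 48 h treatment, single concentration, percent growth endpoint.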 Values without a mark were called inactive. Calls of active or inactive are those of the source. The calls were made as follows: active = growth percent below 10; inactive = the rest.

Common to all, as to experiment: NCI-60 one-dose screen, 48 h (100 = growth as untreated, 0 = no growth, -100 = all killed)
Common to all, as to conditions: 10 µM

In assay [1] the test system is K-562 leukemia.
Assay [2] concerns MALME-3M melanoma.
Assay [3] deals with MDA-MB-231 breast.
The subject of assay [4] is RXF 393 renal.
Assay [5] deals with SF-268 CNS.
The subject of assay [6] is SF-295 CNS.
The test system of assay [7] is SF-539 CNS.
Assay [8] has as its system UACC-257 melanoma.
In assay [9] the test system is M14 melanoma.
Assay [10] has as its system HCT-15 colon.
Assay [11] relates to HT29 colon.
The subject of assay [12] is SNB-75 CNS.
In assay [13] the test system is SNB-19 CNS.
Assay [14] concerns U251 CNS.
Assay [15] relates to PC-3 prostate.
The subject of assay [16] is SK-MEL-5 melanoma.
Assay [17] has as its system UACC-62 melanoma.
Assay [18] deals with LOX IMVI melanoma.
The test system of assay [19] is SK-MEL-28 melanoma.
Assay [20] concerns SK-MEL-2 melanoma.

For the compound `CNc1ccc(CSc2ccc(C)cc2)cc1`, the growth was 119% in [1]; 94.4% in [2]; 33.4% in assay [3]; 64.2% in assay [4]; 69.6% in assay [5]; 103% in assay [6]. For the same compound, the growth is 56.3% in assay [7]; 93% in assay [8]; 84.7% in assay [9]; 89.2% in assay [10]; 100% in [11]; 60.7% in assay [12]. Besides, the growth in [13] was 93.3%; in assay [14], 52.4%; in assay [15], 60%; in assay [16] it was 67.7%; in [17] it was 86.2%; in assay [18], 92.1%. In addition, the growth is 93.8% in assay [19] and 96.8% in assay [20].

With `CSc1nc(=O)n(Cc2ccc(F)cc2)c(=O)n1Cc1ccc(C)cc1`, the growth in assay [1] is 91.1%; in assay [2], 97.6%; in assay [3], 103%; in assay [4] it was 113%; in assay [5], 96.6%; in [6] it was 79.8%. The growth is 108% in [7]; 106% in assay [8]; 99.7% in assay [9]; 102% in assay [10]; 101% in assay [11]; 74.9% in assay [12]. Besides, the growth in assay [13] is 100%; in [14], 94.7%; in assay [15], 88.5%; in [16], 107%; in [17] it was 93.5%; in assay [18] it was 90.9%. Moreover, the growth in [19] and in assay [20] was 108% throughout.

In the case of `N#CCCN1C/C(=C/c2ccccc2)C(=O)/C(=C/c2ccccc2)C1`, the growth in assay [1] is 2.2% (active); in assay [2], -28.7% (active); in assay [3], 13.9%; in assay [4], 50.3%; in [5], 24.7%; in [6], 26.3%. In addition, the growth was 76.1% in assay [7]; 56.2% in assay [8]; -9.82% (active) in assay [9]; -56.4% (active) in [10]; -48.5% (active) in assay [11]; 62.1% in [12]. Besides, the growth in assay [13] is 68%; in assay [14], -0.696% (active); in [15], 41.1%; in assay [16], 29%; in assay [17], 0.851% (active); in assay [18], -65.5% (active). In addition, the growth is 54.2% in assay [19] and 62.3% in [20].

Turning to `O=C1/C(=C\c2ccccc2)CN(C(=O)c2ccccc2F)C/C1=C\c1ccccc1`, the growth in assay [1] was 0.045% (active); in assay [2] it was -34.5% (active); in assay [3] it was 12.7%; in assay [4] it was -78.2% (active); in assay [5], 16.9%; in [6], 6.51% (active). In addition, the growth in assay [7] is 40.5%; in assay [8] it was -10.1% (active); in assay [9], -59.5% (active); in assay [10] it was -28.5% (active); in assay [11], -46.7% (active); in [12], 53.5%. Also, the growth is 51% in [13]; -36% (active) in assay [14]; 8.54% (active) in assay [15]; -48.6% (active) in assay [16]; -17.4% (active) in assay [17]; -86% (active) in assay [18]. Further, the growth in assay [19] was -56.7% (active); in assay [20], 54.8%.

Turning to `O=C1ON=[N+](c2ccc(Cc3ccc([N+]4=NOC(=O)C4CN4CCOCC4)cc3)cc2)C1CN1CCOCC1` (stereo not given), the growth in assay [1] was 26.4%; in assay [2], 65.6%; in assay [3], 60.5%; in assay [4], 72.2%; in [5] it was 78.3%; in [6], 44.1%. In addition, the growth in assay [7] was 77.5%; in assay [8] it was 75.1%; in assay [9], 69.5%; in [10], 78.6%; in assay [11] it was 89.7%; in [12], 72.6%. Further, the growth was 86.5% in assay [13]; 62.8% in assay [14]; 56.5% in assay [15]; 53.2% in assay [16]; 53.4% in assay [17]; 65% in [18]. For the same compound, the growth is 74.9% in assay [19] and 78.6% in assay [20].

For `CC1(C)N=C(N)N=C(N)N1c1ccc(CCc2ccccc2)c(Cl)c1`, the growth is 11.2% in assay [1]; 43.3% in assay [2]; 39.7% in assay [3]; 44% in assay [4]; 21.1% in assay [5]; 17.7% in assay [6]. For the same compound, the growth in [7] is 21.8%; in assay [8] it was 3.1% (active); in assay [9] it was 20.5%; in assay [10] it was 39.7%; in assay [11], 1.41% (active); in assay [12], 35.8%. Further, the growth in assay [13] was 31.6%; in assay [14], 13.2%; in assay [15], 18.7%; in [16] it was 0.745% (active); in [17], 23%; in [18] it was 12.6%. For the same compound, the values for the growth in assay [19] and in assay [20] were 30.3% and 34.9%, respectively.

In the case of `COc1cc(Cl)cc(-c2nn(-c3cccc(NC(=O)Nc4ccc(Cl)c(C(F)(F)F)c4)c3)cc2-c2ccncc2)c1`, the growth is 8.93% (active) in [1]; -19.8% (active) in [2]; -30.8% (active) in assay [3]; -29.9% (active) in [4]; 22.9% in [5]; -7.48% (active) in assay [6]. Also, the growth in assay [7] was -1.17% (active); in assay [8], -25.9% (active); in [9], 3.99% (active); in assay [10], 7.28% (active); in [11], 5.57% (active); in [12] it was 14.5%. Further, the growth in assay [13] is 28.1%; in assay [14] it was -48.3% (active); in [15], -13% (active); in assay [16], -71.2% (active); in assay [17], 6.62% (active); in [18] it was 4.81% (active). Besides, the growth was 23.6% in assay [19] and -34% (active) in [20].
